Growth data for 39 compounds are collected here from PubChem BioAssay (NCI).

Molecules are shown by their SMILES. “And” between values parts separate entries of the source, which are not always exact repeats. Equal entries are not always repeated. Compounds without any hit were thinned out: in the full panel of roughly 83,000, 20% have a hit.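 Percent growth is the endpoint: 0 to 100 indicates growth inhibition (40 means 60% inhibition), 0 means no net growth, and negative values indicate cell death.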 The source made the active and inactive calls. Rule for the calls: active = growth percent below 10; inactive = the rest.

In one assay the test system is NCI-H23 lung. As to the kind of experiment: NCI-60 one-dose screen, 48 h (100 = growth as untreated, 0 = no growth, -100 = all killed). To be noted: 10 µM unless noted.
As to `CN(C)CCN1C(=O)c2c(c3c4ccccc4n4c3c3c2c2ccccc2n3C2CC(O)C(O)C4(C)O2)C1=O` (stereo not drawn), the growth was 23.1% (inactive).
With `O/N=C(/c1ccccc1)c1ccc2c3c(cccc13)CC2`, the growth was 97.3% (inactive) and 95.1% (inactive).
Same read-out and setting: next, `CCNC(=O)Oc1ccc(/C(=C(/C)Cc2ccc(OC)cc2)c2ccc(OCCN(CC)CC)cc2)cc1`: 78.2% (inactive); `Cc1nnc(NS(=O)(=O)c2ccc(N=Nc3ccc(N)nc3N)cc2)s1`: 100% (inactive) and 110% (inactive); `Cn1cc(C2=C(c3cccc4ccccc34)C(=O)NC2=O)c2cc(Br)ccc21`: 93.5% (inactive).
As to `Cc1ccc2nc3ccccc3c(NCc3ccc(Cl)cc3)c2c1`, the growth is 46% (inactive).
Same read-out and setting: then `Brc1ccc(/C=C(/C2=NCCN2)n2ccc3ccccc32)cc1`, with 87% (inactive); and `Cn1cc2c(=O)nc3c(-c4nc5ccccc5[nH]4)n[nH]n3c2n1`, with 78.6% (inactive); and `Cc1ccc2[nH]c(=S)[nH]c(=O)c2c1`, with 100% (inactive).
Still for that read-out and setting: then `N#CC1=C(N)Oc2c(sc3c(Br)cccc23)C1c1ccccn1` (stereo not drawn), with 53.3% (inactive); and `Cc1nc2sc(C(=O)Nc3cccc4ncccc34)c(N)c2cc1C(C)O` (stereo not drawn), with 80.4% (inactive); and `COc1ccc2c(O)c(/C=C3\N=Nc4nc(C)ccc43)oc2c1CC1CCNCC1`, with 67.2% (inactive).
`Clc1ccc(Nc2nc(Nc3ccc(Cl)cc3)nc(Nc3ccc(-c4cc(-c5cccc(Cl)c5)on4)cc3)n2)cc1`: the growth is 88.1% (inactive).
Still for that read-out and setting: next, `O=C(/C=C/c1ccc(Cl)s1)c1ccc(Cl)s1`: 89.4% (inactive) and 110% (inactive); `O=C1/C(=C/c2ccc(-c3cccc(C(F)(F)F)c3)o2)SC(=S)N1CCc1ccc(O)cc1`: 85% (inactive).
Same read-out and setting: next, `O=C(CCN1CCOCC1)Nc1cccc(-n2cc(-c3ccncc3)c(-c3ccc(Cl)c(O)c3)n2)c1`: 51.7% (inactive); `O=C(Nc1ccc(Cl)c(Cl)c1)Nc1ccc(Cl)c(Cl)c1`: -36.5% (active) and 4.84% (active).
Same read-out and setting: then `CCn1cc(C(=O)NN=C2CCCC2)c(=O)c2ccc(C)nc21`, with 98.9% (inactive).
For `CCOc1ccccc1NC(=O)c1cc2ccccc2cc1O`, the growth is 16.4% (inactive).
Still for that read-out and setting: next, `O=C(c1ccc(Nc2nccc(NCCCNc3ccnc4cc(Cl)ccc34)n2)cc1)N1CCCCC1`: 32.4% (inactive); `Cc1ccc(-c2nc3nc(-c4ccc(Br)cc4)nc(N4CCCNCC4)c3o2)cc1`: 97.9% (inactive); `S=c1nc(CS)[nH]c2ccccc12`: 89.5% (inactive).
On the same count and under the same terms, next, `Cc1ccc2c(c1)C(C)Cc1c(ncnc1-n1cnc3cc(C)ccc31)N2C` (stereo not drawn): 34% (inactive).
Consider `Clc1ccc(/C=N\N2CCCCCC2)cc1`, for which the growth is 97.8% (inactive).
On to `CC(=O)OC[C@]12CCC(C)(C)C=C1[C@H]1CC[C@@H]3[C@@]4(C)CCCNC(C)(C)[C@@H]4CC[C@@]3(C)[C@]1(C)CC2`, for which the growth is 65% (inactive).
As to `Cc1[nH]c(C(=O)Nc2nc3ccc(NC(=O)CCN)cc3s2)c(Cl)c1Cl`, the growth is 37.4% (inactive).
In the case of `COc1ccc(C(=O)c2ccc(OC)c(OC)c2OC)cc1`, the growth was 41.1% (inactive) and 40.7% (inactive).
Same read-out and setting: next, `COc1cc(NC2CCCCC2O)c2nc(-c3ccc(Cl)cc3)ccc2c1` (stereo not drawn): 84.2% (inactive) and 98.5% (inactive).
On the same count and under the same terms, then `CN1CCCc2cc(/C=C3\SC(=S)N(C(Cc4ccc(O)cc4)C(=O)O)C3=O)ccc21` (stereo not drawn), with 78% (inactive); and `Cc1cc(N2CCN(CC(=O)Nc3ccc4c(ccn4Cc4ccccc4)c3)CC2)nc(N2CCCCCC2)n1`, with 53.2% (inactive); and `CCCCC1COc2cccc3c2N1C=C/C3=C\C(=O)N(C)c1cccc(Cl)c1` (stereo not drawn), with 97.5% (inactive).
`O=C(NNc1ccccc1)C1CCCN1` (stereo not drawn): the growth is 98.8% (inactive).
Same read-out and setting: then `O=C1C=C(Nc2ccccc2)c2ncccc2C1=O`, with -43.1% (active); and `Nc1nc(CSc2n[nH]c(N)n2)nc(Nc2ccccc2)n1`, with 102% (inactive); and `O=C1/C(=C/c2ccccc2[N+](=O)[O-])Cc2ccccc21`, with 22.6% (inactive) and 59.2% (inactive).
As for `COc1ccc(/C=C2/C(=O)N=C3N2NC(c2ccccc2)=CN3c2ccccc2)cc1`, the growth was 86.4% (inactive).
As to `CCN(CC)CCCN1C(=O)c2c(c(C)c3c(oc4cc(OC)ccc43)c2C)C1=O`, the growth is 105% (inactive).
The same measure, in the same setting: next, `CC[C@]12CN3CCc4c([nH]c5ccccc45)[C@@](C(=O)OC)(c4cc5c(cc4OC)N(C)[C@H]4[C@@](O)(C(=O)OC)[C@H](OC(C)=O)[C@]6(CC)C=CCN7CC[C@]54[C@@H]76)CC(C3)[C@H]1O2` (stereo partly drawn): 21.1% (inactive).
With `O=C(/C=C\c1ccc(Cl)c(Cl)c1)c1ccccc1`, the growth is 89.1% (inactive).

A further assay deals with NCI-H226 lung. The assay is described as above. The settings on record: 10 µM unless noted.
`CN(C)CCN1C(=O)c2c(c3c4ccccc4n4c3c3c2c2ccccc2n3C2CC(O)C(O)C4(C)O2)C1=O` (stereo not drawn): the growth was 18.6% (inactive).
Turning to `O/N=C(/c1ccccc1)c1ccc2c3c(cccc13)CC2`, the growth is 100% (inactive).
For the compound `CCNC(=O)Oc1ccc(/C(=C(/C)Cc2ccc(OC)cc2)c2ccc(OCCN(CC)CC)cc2)cc1`, the growth is 91.9% (inactive).
Turning to `Cc1nnc(NS(=O)(=O)c2ccc(N=Nc3ccc(N)nc3N)cc2)s1`, the growth was 111% (inactive) and 110% (inactive).
Still for that read-out and setting: next, `Cn1cc(C2=C(c3cccc4ccccc34)C(=O)NC2=O)c2cc(Br)ccc21`: 103% (inactive); `Cc1ccc2nc3ccccc3c(NCc3ccc(Cl)cc3)c2c1`: 72.3% (inactive); `Brc1ccc(/C=C(/C2=NCCN2)n2ccc3ccccc32)cc1`: 62.1% (inactive).
The same measure, in the same setting: next, `Cn1cc2c(=O)nc3c(-c4nc5ccccc5[nH]4)n[nH]n3c2n1`: 96.4% (inactive); `Cc1ccc2[nH]c(=S)[nH]c(=O)c2c1`: 102% (inactive); `N#CC1=C(N)Oc2c(sc3c(Br)cccc23)C1c1ccccn1` (stereo not drawn): 41.2% (inactive).
Still for that read-out and setting: next, `Cc1nc2sc(C(=O)Nc3cccc4ncccc34)c(N)c2cc1C(C)O` (stereo not drawn): 85.1% (inactive); `COc1ccc2c(O)c(/C=C3\N=Nc4nc(C)ccc43)oc2c1CC1CCNCC1`: 57.5% (inactive); `Clc1ccc(Nc2nc(Nc3ccc(Cl)cc3)nc(Nc3ccc(-c4cc(-c5cccc(Cl)c5)on4)cc3)n2)cc1`: 99.9% (inactive).
Turning to `O=C(/C=C/c1ccc(Cl)s1)c1ccc(Cl)s1`, the growth was 91.4% (inactive) and 102% (inactive).
On to `O=C1/C(=C/c2ccc(-c3cccc(C(F)(F)F)c3)o2)SC(=S)N1CCc1ccc(O)cc1`, for which the growth was 101% (inactive).
As to `O=C(CCN1CCOCC1)Nc1cccc(-n2cc(-c3ccncc3)c(-c3ccc(Cl)c(O)c3)n2)c1`, the growth was 71% (inactive).
On the same count and under the same terms, then `O=C(Nc1ccc(Cl)c(Cl)c1)Nc1ccc(Cl)c(Cl)c1`, with 23.7% (inactive); and `CCn1cc(C(=O)NN=C2CCCC2)c(=O)c2ccc(C)nc21`, with 82.9% (inactive); and `CCOc1ccccc1NC(=O)c1cc2ccccc2cc1O`, with 71.8% (inactive).
Still for that read-out and setting: next, `O=C(c1ccc(Nc2nccc(NCCCNc3ccnc4cc(Cl)ccc34)n2)cc1)N1CCCCC1`: 84.9% (inactive); `Cc1ccc(-c2nc3nc(-c4ccc(Br)cc4)nc(N4CCCNCC4)c3o2)cc1`: 103% (inactive).
On to `S=c1nc(CS)[nH]c2ccccc12`, for which the growth was 87.4% (inactive).
Take `Cc1ccc2c(c1)C(C)Cc1c(ncnc1-n1cnc3cc(C)ccc31)N2C` (stereo not drawn): the growth is 47.4% (inactive).
On the same count and under the same terms, next, `Clc1ccc(/C=N\N2CCCCCC2)cc1`: 93.8% (inactive) and 125% (inactive).
The same measure, in the same setting: next, `CC(=O)OC[C@]12CCC(C)(C)C=C1[C@H]1CC[C@@H]3[C@@]4(C)CCCNC(C)(C)[C@@H]4CC[C@@]3(C)[C@]1(C)CC2`: 77.9% (inactive); `Cc1[nH]c(C(=O)Nc2nc3ccc(NC(=O)CCN)cc3s2)c(Cl)c1Cl`: 86.7% (inactive); `COc1ccc(C(=O)c2ccc(OC)c(OC)c2OC)cc1`: 62.8% (inactive) and 53.2% (inactive).
Still for that read-out and setting: next, `COc1cc(NC2CCCCC2O)c2nc(-c3ccc(Cl)cc3)ccc2c1` (stereo not drawn): 90% (inactive); `CN1CCCc2cc(/C=C3\SC(=S)N(C(Cc4ccc(O)cc4)C(=O)O)C3=O)ccc21` (stereo not drawn): 99.8% (inactive); `Cc1cc(N2CCN(CC(=O)Nc3ccc4c(ccn4Cc4ccccc4)c3)CC2)nc(N2CCCCCC2)n1`: 57.4% (inactive).
Take `CCCCC1COc2cccc3c2N1C=C/C3=C\C(=O)N(C)c1cccc(Cl)c1` (stereo not drawn): the growth was 100% (inactive).
The same measure, in the same setting: then `O=C(NNc1ccccc1)C1CCCN1` (stereo not drawn), with 80.9% (inactive); and `O=C1C=C(Nc2ccccc2)c2ncccc2C1=O`, with -46.6% (active).
`Nc1nc(CSc2n[nH]c(N)n2)nc(Nc2ccccc2)n1`: the growth is 101% (inactive).
On the same count and under the same terms, next, `O=C1/C(=C/c2ccccc2[N+](=O)[O-])Cc2ccccc21`: 19.4% (inactive); `COc1ccc(/C=C2/C(=O)N=C3N2NC(c2ccccc2)=CN3c2ccccc2)cc1`: 93.2% (inactive).
Still for that read-out and setting: next, `CCN(CC)CCCN1C(=O)c2c(c(C)c3c(oc4cc(OC)ccc43)c2C)C1=O`: -5.51% (active).
Same read-out and setting: next, `CC[C@]12CN3CCc4c([nH]c5ccccc45)[C@@](C(=O)OC)(c4cc5c(cc4OC)N(C)[C@H]4[C@@](O)(C(=O)OC)[C@H](OC(C)=O)[C@]6(CC)C=CCN7CC[C@]54[C@@H]76)CC(C3)[C@H]1O2` (stereo partly drawn): 42.6% (inactive); `O=C(/C=C\c1ccc(Cl)c(Cl)c1)c1ccccc1`: 88.2% (inactive) and 92.3% (inactive).
